PfG6PD inh: PfG6PD (Plasmodium falciparum) enzyme inhibition; PfGluPho enzyme, NADPH resazurin-diaphorase fluorescence; inhibition, % at 20 µM; 350,000 tested, 0.78% active; AID 504690;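 active means inhibition reaching at least a set limit at 20 µM in the primary screen, cut at about 59% in these data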;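 further: 0% = DMSO wells with substrate and 100% = DMSO wells lacking glucose-6-phosphate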
NadD inh: NadD (S. aureus) enzyme inhibition; purified NadD enzyme, colorimetric absorbance read-out; inhibition, % at 20 µM; 360,000 tested, 0.78% active; AID 602399; in the data active means inhibition above about 26%
APOBEC3G inh: inhibitors of human APOBEC3G DNA deaminase | 330,000 tested, 0.28% active | inhibition, % at 20 µM | AID 493012 | recombinant A3G, ssDNA deamination FAM/TAMRA fluorescence | Q9HC16;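 active means inhibition of at least 40% at 20 µM, with no more than 30% in the related APOBEC3A deaminase screen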;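 further: plate controls were DMSO wells with A3G for no effect and wells lacking A3G enzyme for full effect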
Target sequence (Q9HC16 whole entry, looked up): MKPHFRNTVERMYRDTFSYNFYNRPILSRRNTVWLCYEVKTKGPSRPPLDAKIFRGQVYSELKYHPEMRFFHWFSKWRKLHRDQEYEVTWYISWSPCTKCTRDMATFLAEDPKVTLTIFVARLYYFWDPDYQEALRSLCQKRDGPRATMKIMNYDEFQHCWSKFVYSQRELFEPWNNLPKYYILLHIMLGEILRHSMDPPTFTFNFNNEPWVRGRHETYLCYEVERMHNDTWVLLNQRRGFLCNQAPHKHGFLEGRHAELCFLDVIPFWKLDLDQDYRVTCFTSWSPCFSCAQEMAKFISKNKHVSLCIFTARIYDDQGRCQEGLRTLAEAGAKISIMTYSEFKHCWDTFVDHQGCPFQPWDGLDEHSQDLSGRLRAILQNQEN
H9c2 TAG inh: inhibitors of triacylglycerol accumulation; H9c2 cells, Nile Red lipid (TAG) fluorescence; cells loaded with 200 µM oleic acid; inhibition, % at 12.5 µM; 230,000 tested, 0.66% active;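 active means pattern-corrected inhibition of lipid staining of at least 50% with the nuclear-stain viability signal not falling by more than 50%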;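 further: 0% = DMSO wells and 100% = triacsin C control wells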
Cardio protect: protects H9c2 cardiomyocytes from peroxide injury; 360,000 tested, 0.63% active; H2O2 injury protection, ATPLite, 2 h; protection from H2O2 cell death, % at 20 µM;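 active means compounds giving at least 50% protection of heart cells from peroxide-induced death in the single-dose screen, raw or plate-pattern-corrected value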;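 further: 0% = DMSO wells with peroxide and 100% = DMSO wells without peroxide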
A3A deaminase: blocks human APOBEC3A ssDNA deamination | P31941 | recombinant A3A, FAM/TAMRA ssDNA deamination fluorescence | inhibition, % at 20 µM | 330,000 tested, 0.41% active | AID 493011;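 active means at least 40% inhibition at 20 µM here, with at most 30% in a related deaminase screen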;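 further: plate controls were A3A with DMSO for no effect and wells lacking A3A enzyme for full effect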
Target sequence (P31941 whole entry, looked up): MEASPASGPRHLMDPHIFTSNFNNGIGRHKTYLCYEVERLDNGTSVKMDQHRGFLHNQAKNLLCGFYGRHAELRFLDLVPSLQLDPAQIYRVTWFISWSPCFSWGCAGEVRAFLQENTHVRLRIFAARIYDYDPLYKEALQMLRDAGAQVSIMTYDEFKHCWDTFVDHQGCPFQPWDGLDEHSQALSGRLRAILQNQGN
PfGluPho conf: PfG6PD inhibition, single-dose confirmed. shares compounds with PfG6PD inh. recombinant PfGluPho, NADPH-diaphorase-resazurin fluorescence. inhibition, % at 20 µM. 2,400 tested, 34% active. AID 504753;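 active means inhibition of at least 50% at 20 µM in any single replicate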;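 further: 0% = DMSO with substrate and 100% = DMSO lacking glucose-6-phosphate substrate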
Diaph ctr 10uM: inhibits diaphorase or oxidizes, flagging false PfG6PD hits; shares compounds with PfG6PD inh; diaphorase-coupled resazurin reduction, fluorescence, NADPH 10 uM; inhibition, % at 20 µM; 820 tested, 39% active; AID 504862;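 active means average inhibition reaching 50% or more with the compound at 20 µM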;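 further: resorufin red fluorescence formed as diaphorase reduces resazurin using NADPH; 0% = DMSO with enzyme and 100% = DMSO without enzyme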
Diaphorase 30uM: counter-screen for P. falciparum G6PD inhibitors: diaphorase inhibitors, oxidizers; shares compounds with PfG6PD inh; Diaphorase/resazurin coupled assay, resorufin fluorescence, 30 uM NADPH; inhibition, % at 20 µM; 820 tested, 29% active;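 active means inhibition averaging 50% or more, tested at 20 µM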;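 further: 0% = DMSO with enzyme and 100% = DMSO wells lacking diaphorase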
NadD conf: confirmation of Staphylococcus aureus NadD inhibitors; 2,000 tested, 13% active; shares compounds with NadD inh; inhibition, % at 20 µM; purified S. aureus NadD, colorimetric enzyme assay; in the data active means inhibition mostly above about 42%, no sharp cut-off; inactive means mostly below about 42%
The depositor's hits bear a star; / = not tested or not shown. Only some compounds are listed: those with a hit (about 2.9% of all), similar ones and a draw of the others.

SMILES	PfG6PD inh	NadD inh	APOBEC3G inh	H9c2 TAG inh	Cardio protect	A3A deaminase	PfGluPho conf	NadD conf	others
CN(C)c1cc[n+](Cc2c(Cl)cccc2Cl)cc1	5	1	-5	-127	-13	-3	/	/
COc1cccc(/C=C2\SC(=O)NC2=O)c1OCc1ccc(C(=O)O)cc1	-46	-1	-6	-3	8	-1	/	/
COc1ccc2c(c1)sc1nc(-c3ccccc3)cn12	98*	-2	1	45	-36	0	26	/
COc1cccc(N2[C@@H](CC(=O)O)c3cc(C(F)(F)F)ccc3S2(=O)=O)c1	72*	49*	48	8	-5	38	26	52*
O=C(Nc1ccc(N2CCCC2)cc1)c1cccc(-c2cc3ccccc3oc2=O)c1	68*	57*	-2	/	-6	-4	58*	6	Diaph ctr 10uM=-21;Diaphorase 30uM=-29
Cc1ccc(Cc2c(-c3ccc(Cl)cc3)nc3ccc(Cl)cn23)cc1	86*	16	/	-26	-15	/	0	/
Cn1c2ccccc2c(=O)c2ccc(C#Cc3ccccn3)cc21	18	/	-6	/	/	1	/	/
COc1ccccc1N1CSC2=C(C#N)C(c3ccc(SC)cc3)CC(=O)N2C1 (stereo unspecified)	67*	35*	38	7	10	22	52*	39	Diaph ctr 10uM=-6;Diaphorase 30uM=-4
COc1cccc(C(=O)Nc2nnc(S(=O)(=O)N(C)Cc3ccc(F)cc3)s2)c1	80*	30*	2	/	-5	0	48	16
O=S1(=O)CCN(Cc2cccc(C(F)(F)F)c2)CC1	-3	-1	-1	15	1	4	/	/
COc1cccc(C2CC(=O)N3CN(c4cccc(Cl)c4C)CSC3=C2C#N)c1OC (stereo unspecified)	86*	5	-8	7	7	-3	19	/
O=C(Nc1sc2c(c1C(=O)O)CCC2)c1ccccc1Cl	7	-6	-5	/	1	-6	/	/
Cc1cc(NC(=O)c2ccc(F)cc2F)n(-c2nc3ccccc3[nH]2)n1	0	15	-3	/	-11	-6	/	/
Cc1ccc(S(=O)(=O)N2CCCC2)cc1C(=O)N1CCC(C)CC1	-17	-7	-8	21	-1	2	/	/
O=C1CC[C@@H](CN(Cc2ccccn2)Cc2nc(Cc3cccc(C(F)(F)F)c3)no2)N1	8	0	-5	/	2	1	/	/
COc1cc(N)c2ncccc2c1Cl	60*	-3	/	1	1	/	73*	/	Diaph ctr 10uM=22;Diaphorase 30uM=23
CCOC(=O)c1cnc2ccc(OCC)cc2c1NCc1cccnc1	24	-6	-6	/	-6	-1	/	/
CC(=O)COc1cc2c(-c3cc4ccccc4o3)cc(=O)oc2cc1C	-11	11	2	/	38	6	/	/
N#C/C(=C(/O)CSc1n[nH]c(N)n1)c1nc2ccccc2[nH]1	-10	-1	-3	-6	10	1	/	/
CN(C)Cc1cc(O)c(CN(C)C)cc1O	78*	13	-1	-5	61*	33	88*	/	Diaph ctr 10uM=43;Diaphorase 30uM=17
O=S1(=O)CC(N2CCCC2)CN1Cc1cn(Cc2cccc(Cl)c2)nn1 (stereo unspecified)	/	4	/	/	/	/	/	/
CCOc1ccccc1/C=N/NC(=O)Cc1csc(Nc2cccc(C(F)(F)F)c2)n1	69*	38*	-5	/	-29	0	7	24
O=C(CNc1cccc2ccccc12)N/N=C/c1ccccn1	60*	48*	-6	-3	-3	-1	20	1
Oc1ccc(/C=N/N2CCCCC2)c(O)c1O	118*	4	5	/	5	8	92*	/	Diaph ctr 10uM=98*;Diaphorase 30uM=96*
Cc1csc(=O)n1CC(=O)OCC(=O)NNC(=O)c1ccc(Cl)cc1	-10	4	-7	5	4	-5	/	/
SMILES	PfG6PD inh	NadD inh	APOBEC3G inh	H9c2 TAG inh	Cardio protect	A3A deaminase	PfGluPho conf	NadD conf	others
Cc1ccc(S(=O)(=O)NCC(=O)N/N=C/c2ccccc2O)cc1	-13	-2	-10	-17	45	-5	/	/
COc1ccc(-c2c3c([nH]c(=S)c2C#N)CCC3)cc1	64*	36*	/	-30	2	/	42	17
O=[N+]([O-])c1ccc(C2=NN(CCO)C(=Nc3ccc(OC(F)(F)F)cc3)SC2)cc1	14	1	-8	7	-16	-5	/	/
CCn1c(CNC(=O)c2cccc(C)c2)nnc1SCC(=O)N1CCOCC1	0	-3	-7	/	6	0	/	/
COc1ccc(/C=C/c2nc3ccccc3n2Cc2ccccc2OC)cc1	76*	4	-8	-47	-30	-3	22	/
CN1CCN(C(=O)/C=C/c2cn(-c3ccccc3)nc2-c2ccc3c(c2)OCCO3)CC1	-4	-5	-5	9	33	2	/	/
CCOC(=O)[C@]12CCC=C1N(Cc1cccc3ccccc13)C(=O)[C@H](CC(=O)N1CCOCC1)C2	/	4	/	/	/	/	/	/
N=C1SC(CC(=O)Nc2ccccc2[N+](=O)[O-])C(=O)N1c1ccccc1 (stereo unspecified)	-15	-6	-5	-3	3	-1	/	/
Cc1cnc(C=NNC(N)=S)c2cccc(N)c12	106*	61*	/	26	11	/	66*	9	Diaph ctr 10uM=-8;Diaphorase 30uM=-6
O=C1N[C@H]2CC=C[C@H]2N(Cc2cccs2)c2ccccc21	34	-3	1	1	3	2	/	/
Cn1c(=O)c2c([nH]c(=S)n2Cc2ccc(Cl)cc2)n(C)c1=O	62*	32*	22	-1	-1	-4	25	35
COc1ccccc1NC(=O)CSc1ccc2nnc(CCNC(=O)c3ccccc3)n2n1	-9	-3	-6	-8	2	-6	/	/
CCOc1ccc(S(=O)(=O)N2CCC(C(=O)NC3CCCC3)CC2)cc1	-1	-1	-8	9	-3	-6	/	/
COc1ccc(C)cc1Nc1nc(-c2c[nH]c3ccccc23)cs1	60*	39*	34	12	-14	-1	-8	36
COc1ccc(/C=N/Nc2nncn2N)cc1Br	79*	-2	6	15	0	-6	40	/
c1ccc(-c2nnc(N3CCN(c4ccccc4)CC3)nc2-c2ccccc2)cc1	17	1	-4	0	-3	-1	/	/
Cc1ccc(N2CN(S(=O)(=O)c3cccc([N+](=O)[O-])c3)c3nc4ccccc4nc32)cc1	-4	20	4	18	1	2	/	/
